Test results taken from PubChem BioAssay (Tox21).
Inconclusive results are not listed. A number with no mark means an inactive call. Calls come from the whole dose curve; as a rule, active = well fitted cell-killing curve with a large enough effect in the repeat runs; inconclusive = weak or mixed curves, or effect the other way; inactive = no such curve, though single readings can be large or run the other way.

Test: qHTS assay to identify small molecule antagonists of the glucocorticoid receptor (GR) signaling pathway - cell viability counter screen (AID 720693); note: nearly all actives have a fitted effect of over 55% in size
Details: GR-bla HeLa viability, CellTiter-Glo luminescence, 18 h, with 5 nM dexamethasone present; series mostly up to 58.5 µM; viability change, negative = cytotoxic: at the top concentration
% is set by controls: 0 for no effect and ±100 for the full control effect.

Compound	viability change, negative = cytotoxic [%]
CC(=O)Oc1cccc(C(=O)O)c1OC(C)=O	-0.37
OC1OC[C@@H](O)[C@H](O)[C@@H]1O (stereo partly specified)	5.72
CO[C@H]1[C@@H](O)[C@H](N)[C@@H](O[C@H]2O[C@H]([C@H](C)N)CC[C@H]2N)[C@H](O)[C@@H]1N(C)C(=O)CN	-0.301
NCCCC[C@H](NC(=O)[C@@H]1CCCN1C(=O)[C@@H]1CSSC[C@H](N)C(=O)N[C@@H](Cc2ccccc2)C(=O)N[C@@H](Cc2ccccc2)C(=O)N[C@@H](CCC(N)=O)C(=O)N[C@@H](CC(N)=O)C(=O)N1)C(=O)NCC(N)=O	-7.47
CC(=O)[C@@]1(O)CC[C@H]2[C@@H]3C=C(Cl)C4=CC(=O)[C@@H]5C[C@@H]5[C@]4(C)[C@H]3CC[C@@]21C	-20.5
CCC(C)[C@@H](N)C(=O)O (stereo partly specified)	9.32
